Compounds with a hit are over-represented: about 6% of the library has one in this group of screens.
DRD3 agonist: agonists of human D3 dopamine receptor | P35462 | D3R DiscoveRx beta-arrestin cells, luminescence, 90 min | max activation, % | actives 0.58% (n = 410,000) | AID 652048; in the data active means max activation above about 30%; further: 0% is about no effect
Target sequence (P35462 whole entry, looked up): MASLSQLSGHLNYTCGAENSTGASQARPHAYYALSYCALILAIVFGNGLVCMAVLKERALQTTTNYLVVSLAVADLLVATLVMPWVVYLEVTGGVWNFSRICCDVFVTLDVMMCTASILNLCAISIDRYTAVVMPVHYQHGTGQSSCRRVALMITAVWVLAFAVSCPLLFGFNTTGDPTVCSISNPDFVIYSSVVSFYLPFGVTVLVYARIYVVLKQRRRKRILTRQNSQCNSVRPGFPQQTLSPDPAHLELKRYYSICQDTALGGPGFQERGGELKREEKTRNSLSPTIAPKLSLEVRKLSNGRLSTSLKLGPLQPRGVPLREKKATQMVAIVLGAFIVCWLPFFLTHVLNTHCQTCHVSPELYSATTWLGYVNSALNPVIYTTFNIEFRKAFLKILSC
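Cells at 1500/well, incubated overnight, then treated with pinned compounds (dopamine as control) for 90 min at 37 degrees C. DiscoveRx reagent added for 30 - 60 minutes at room temperature; luminescence read.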
D1 antag: antagonists of human D1 dopamine receptor; P21728; HEK293 TREx D1 cells, calcium flux, dopamine EC80; active compounds read low; activity change, negative = inhibition, % at 10 µM; actives 3.2% (n = 360,000); in the data active means activity change below about -30%; further: on the % scale 0 is the no-effect control and ±100 the full control effect
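Inducible Hek293 Trex D1 cells (tetracycline, overnight, 30 C). Calcium dye 30–90 min RT. Antagonist mode: EC80 dopamine added after 180 s compound read.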
D3 antag: antagonists of human D3 dopamine receptor | actives 2.5% (n = 360,000) | AID 652054 | max response, negative = inhibition, % | D3R cells, DiscoveRx beta-arrestin luminescence, antagonist mode; active compounds read low; in the data active means max response below about -50%; further: on the % scale 0 is the no-effect control and ±100 the full control effect
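Cells plated overnight at 1500 cells/well, then exposed to library compounds with dopamine controls for 90 minutes at 37 degrees C. DiscoveRx reagent added for 30–60 minutes at room temperature; luminescence read, quantitative HTS format.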
D1 PAM: human D1 dopamine receptor positive modulation. HEK293 TREx D1 cells, calcium flux, dopamine EC20 potentiation. potentiation, % at 10 µM. actives 0.036% (n = 360,000). AID 504651; in the data active means potentiation above about 30%; further: 0% is about no effect
D1 agonist: activates the human D1 dopamine receptor; P21728; HEK293 T-REx D1 cells, calcium flux, agonist mode; activation, % at 2 µM; actives 1% (n = 360,000); in the data active means activation above about 30%; further: 0% is about no effect
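Agonism was scored from calcium flux recorded over 180 s (1 read/s) after pintool compound addition, following a 10-cycle baseline. Cells were inducible force-coupled HEK293 TREx D1, plated overnight at 30 C and loaded with no-wash calcium dye.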
The depositor's hits bear a star.

How did COc1ccc(CCNC(=O)c2ccc(Cn3c(=O)[nH]c4cc(OC)c(OC)cc4c3=O)cc2)cc1OC do in these assays?
DRD3 agonist: -1.4; D1 antag: -35.5*; D1 PAM: 0.4; D1 agonist: 0.8

What do the screens show for `CCCCCOC(=O)NCC(O)c1ccccc1` (configuration not stated)?
DRD3 agonist: -1.4; D1 antag: -33.5*; D3 antag: 24.5; D1 PAM: -2.9; D1 agonist: 6.8

How did CC1=C(C(=O)Nc2cccnc2)C(c2cccc(F)c2)n2nc(SCc3ccccc3)nc2N1 (configuration not stated) do in these assays?
DRD3 agonist: -0.6; D1 antag: -14.7; D1 PAM: -0.1; D1 agonist: -0.7

What do the screens show for `C=CCOc1ccc(CC(=O)O)cc1Cl`?
DRD3 agonist: 11.0

What do the screens show for `CCCCC[C@H]1CN(CCCC)C(=O)[C@@H]1CC(=O)NCc1ccccc1`?
DRD3 agonist: 33.6*; D1 antag: 9.4; D3 antag: 0.0; D1 PAM: -0.6; D1 agonist: 2.6

What do the screens show for `CC1CC(C)(C)Nc2ccc(N=O)cc21` (configuration not stated)?
DRD3 agonist: -12.3; D1 antag: -45.4*; D3 antag: -84.1*; D1 PAM: -4.3; D1 agonist: 2.5

Results for CCOC(=O)NC(=O)/C(C#N)=C/c1ccc(N(C)C)cc1 ?
DRD3 agonist: 2.7; D1 antag: -25.8; D3 antag: 9.2; D1 PAM: -4.8; D1 agonist: 30.8*

How did N#C/C(=C\c1cc(O)c(O)c(O)c1)C(N)=O do in these assays?
DRD3 agonist: 4.4; D1 antag: -1.0; D3 antag: -27.0; D1 PAM: 3.2; D1 agonist: 10.2

How did CCc1c(-c2ccccc2)ncn1Cc1cccc(-c2ccccc2)c1 do in these assays?
DRD3 agonist: 4.2; D3 antag: 10.1

What do the screens show for `CCCCOc1ccc(-c2nonc2NC(=O)c2ccco2)cc1`?
DRD3 agonist: 3.5; D1 antag: -22.2; D1 PAM: -2.8; D1 agonist: 2.2

How did CN(C)c1ccc(/C=C(\Cl)c2nc3ccccc3s2)cc1 do in these assays?
DRD3 agonist: -22.0; D1 antag: -35.8*; D3 antag: -1.5; D1 PAM: -0.9; D1 agonist: 99.3*

How did O=C(Nc1ccccc1C(=O)NC1CC1)c1ccc([N+](=O)[O-])o1 do in these assays?
DRD3 agonist: 2.4; D1 antag: -2.7; D3 antag: -62.6*; D1 PAM: 4.0; D1 agonist: 2.6

Results for O=C(NCCCN1CCN(c2ccccc2F)CC1)c1ccc2nc(Cc3ccccc3)oc2c1 ?
DRD3 agonist: 1.0; D1 antag: -48.6*; D1 PAM: -3.9; D1 agonist: 25.6

How did c1ccc2c(c1)OCC(CN1CCCCC1)O2 (configuration not stated) do in these assays?
DRD3 agonist: -11.0

How did CC(C)NC(=O)c1sc2nc(-c3cccs3)cc(-c3cccs3)c2c1N do in these assays?
DRD3 agonist: 1.4; D1 antag: 3.9; D3 antag: inconclusive; D1 PAM: -4.8; D1 agonist: 27.6

Results for CCCCc1c(-c2ccccc2OC)ncn1Cc1cccc(-c2ccccc2)c1 ?
DRD3 agonist: -20.7; D3 antag: -108.1*

How did COc1ccc(N2CCN(CC(O)COc3c(OC)cccc3OC)CC2)cc1 (configuration not stated) do in these assays?
DRD3 agonist: -3.8; D1 antag: 11.6; D3 antag: -27.7; D1 PAM: -2.6; D1 agonist: 3.1

Results for CCOC(=O)C1=C(C)NC2=C(C(=O)CC(c3cccs3)C2)C1c1cccs1 (configuration not stated) ?
DRD3 agonist: -7.3; D1 antag: -20.9; D3 antag: -82.0*; D1 PAM: -5.8; D1 agonist: -2.4

What do the screens show for `Cc1cc2c(s1)c1cnn(Cc3cccc(Cl)c3)c(=O)c1n2C`?
D1 antag: -4.5; D1 PAM: 0.2; D1 agonist: 2.4

What do the screens show for `CCn1cc(CCC(=O)NC(C)c2ccccc2)c2ccccc21` (configuration not stated)?
DRD3 agonist: -0.3; D1 antag: 12.3; D3 antag: -54.6*; D1 PAM: -2.9; D1 agonist: 0.0

Results for O=C(Nc1cccc(C(F)(F)F)c1)c1cc2nc(-c3ccccc3)cc(C(F)(F)F)n2n1 ?
DRD3 agonist: -0.2; D1 antag: 5.0; D1 PAM: 0.6; D1 agonist: 0.1

What do the screens show for `Cc1ccc(Oc2nccc(-c3ccc(Cl)cc3)n2)cc1`?
DRD3 agonist: 0.1; D1 antag: -30.4*; D3 antag: -1.6; D1 PAM: -18.9; D1 agonist: 26.3

How did COc1cccc(CN(C)CCCn2cnc3c(SC)ncnc32)c1 do in these assays?
DRD3 agonist: -6.2; D3 antag: 18.9

Results for CCn1c(=N)n(CC(=O)c2ccc(Br)s2)c2ccccc21 ?
DRD3 agonist: -8.0; D1 antag: 9.0; D3 antag: -16.2; D1 PAM: -1.4; D1 agonist: 9.7

How did CCN(CC)CCN(Cc1cc2cc3c(cc2[nH]c1=O)OCO3)C(=S)NCCCOC do in these assays?
DRD3 agonist: -6.2; D1 antag: 5.7; D3 antag: -52.3*; D1 PAM: -4.7; D1 agonist: 2.8

How did OCC[C@@H]1C[C@H](O)[C@@H](O)[C@@]2(OCc3ccccc32)O1 do in these assays?
DRD3 agonist: 19.7; D1 antag: -12.8; D3 antag: 40.3; D1 PAM: -1.6; D1 agonist: 1.1

How did Cc1ccc(N=Cc2c(O)n(-c3ccc4c(c3)OCO4)c(=O)c3ccccc23)cc1 do in these assays?
DRD3 agonist: 1.8; D1 antag: 0.8; D3 antag: -59.4*; D1 PAM: -0.7; D1 agonist: 2.6

Results for N#Cc1c(C(F)(F)F)cc(-c2cccs2)nc1SCC(=O)Nc1cccc(Cl)c1 ?
DRD3 agonist: 9.4; D1 antag: 14.2; D1 PAM: -4.2; D1 agonist: 47.2*

How did O=C(O)c1ccc(S(=O)(=O)N[C@H](Cc2c[nH]c3ccccc23)C(=O)O)cc1 do in these assays?
D1 antag: -4.3; D1 PAM: 5.2; D1 agonist: 3.1

What do the screens show for `COc1ccc(-c2ccc(C(=O)O)c(=O)[nH]2)cc1`?
DRD3 agonist: 0.1; D1 antag: -30.1*; D3 antag: 9.5; D1 PAM: -2.5; D1 agonist: 5.3

Results for CC(C)NC(=O)c1ccc2c3n(nc2c1)-c1ccc(Cl)cc1CO3 ?
DRD3 agonist: 30.9*; D1 antag: -1.5; D3 antag: 5.4; D1 PAM: 0.1; D1 agonist: 0.4

What do the screens show for `Cc1cccc(C)c1-n1nnnc1C(c1ccnc2ccccc12)N1CCCN(C(=O)OC(C)(C)C)CC1` (configuration not stated)?
DRD3 agonist: -4.8; D3 antag: -24.3

Results for CCc1oc(C(=O)O)cc1CN(CC)CC ?
DRD3 agonist: -4.7; D1 antag: 0.8; D3 antag: -65.7*; D1 PAM: -3.1; D1 agonist: 2.8

Compound activity (PubChem)
